# Screening results: PubChem BioAssay, The Scripps Research Institute Molecular Screening Center
# This is one part of a sample in which hits are shown more often than they occur.
# TTR transcr act: activators of transthyretin transcription. SH-SY5Y TTR promoter Gaussia luciferase, luminescence; 100% = recombinant luciferase protein wells. activation, % at 16.7 µM. 92,000 tested, 1.3% active;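 active = activation above the mean of all tested compounds plus 3 SD, cut at about 9.5% in these data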;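 also: cells exposed to compounds for one day before reading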
# HuH7 TTR inh: HuH7 TTR transcription inhibition, counter-screen; 1,100 tested, 4% active; shares compounds with TTR transcr act; AID 1117279; inhibition, % at 16.7 µM; HuH7 TTR promoter-Gaussia luciferase reporter, luminescence;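 active = average inhibition above the solvent-only control wells' mean plus 3 SD, cut at about 15% in these data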;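 also: inhibitors lower well luminescence so higher value means more inhibition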
# TTR act confirm: human TTR transcription activation, confirmation. shares compounds with TTR transcr act. SHSY5Y TTR promoter Gaussia luciferase, luminescence; 100% = purified Lucia enzyme wells, no cells. activation, % at 16.7 µM. 1,100 tested, under 10 active;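 active = mean activation above a set limit taken from the earlier primary screen, cut at about 11% in these data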
# A number is an active result; . = inactive.
SMILES,TTR transcr act,others
Cc1noc(C)c1NC(=O)Nc1ccc2c(c1)C(=O)N([C@H](C)CO)C[C@H](C)[C@@H](CN(C)S(=O)(=O)c1ccc(F)cc1)O2,.,
O=C(NCc1ccc(F)cc1)c1cc(C2CCCN(C(=O)c3ccc4ccccc4c3)C2)on1 (configuration not stated),.,
Nc1cnccc1C(=O)O,10.5,HuH7 TTR inh=.;TTR act confirm=.
CCC(c1nnnn1Cc1ccco1)N(Cc1cc2cc(C)cc(C)c2[nH]c1=O)CC1CCCO1 (configuration not stated),18,HuH7 TTR inh=.;TTR act confirm=.
CC1CCC(NC(=O)CSc2nncn2C)CC1 (configuration not stated),.,
O=[N+]([O-])c1ccc(NC(=S)N2CCN(c3ccc(F)cc3)CC2)cc1,.,
CN(CCc1cn[nH]c1)Cc1nc(Cc2ccccc2F)no1,.,
O=C(N/N=C/C1CC=CCC1)c1ccc(Cl)cc1O (configuration not stated),.,
Cn1c(NC(=O)c2ccc(Cl)s2)cc(=O)n(C)c1=O,.,
COC(=O)[C@]12C[C@H](CC(=O)NCCC(C)C)C(=O)N(Cc3ccc(Cl)cc3Cl)C1=C[C@H](C1CCCC1)O[C@@H]2C,.,
CNS(=O)(=O)c1ccc(C(=O)NCC(=O)NCCC(c2ccccc2)c2ccccc2)cc1,.,
Cc1ccc(S(N)(=O)=O)cc1NC(=O)/C=C/c1ccc2c(c1)OCO2,.,
COC(=O)[C@H]1C[C@@H]1[C@H](NC(=O)c1cc(C)on1)c1ccccc1,.,
COc1cc(NC(=O)c2ccc(OC)c([N+](=O)[O-])c2)ccc1NC(=O)c1ccco1,.,
CCOc1ccccc1NC(=O)CNC(=O)Cc1ccccc1,.,
CCOC(=O)CC1(NC(=O)C2CCC(=O)N(CCc3ccccc3)C2)CCCCC1 (configuration not stated),13.6,HuH7 TTR inh=.;TTR act confirm=.
c1ccc(-c2csc(CN3CCCCC3)n2)cc1,.,
O=C1NC(=S)NC(=O)C1Nc1ccc(Cl)cc1,.,
Cc1ccc(NS(=O)(=O)c2cccc(C(=O)O)c2)cc1S(=O)(=O)N1CCCCC1,.,
COc1ccc(-c2c3c(nc4sc5c(=O)[nH]c(C)nc5c24)CCC3)cc1,16.3,HuH7 TTR inh=.;TTR act confirm=.
COc1cccc(NC(=O)CSc2ccc(-c3sc(C)nc3C)nn2)c1,.,
CC(C)(C)c1cc(C(=O)CCN2CCOCC2)cc(C(C)(C)C)c1O,.,
CCOc1ccc(NC(=O)CN2C(=O)NC(C)(c3ccc(OC(F)F)cc3)C2=O)cc1 (configuration not stated),.,
CCOC(=O)C1=CNS(=O)(=O)NC1c1ccc(C[C@H](NC(=O)CNC(=O)CCc2ccccc2)C(N)=O)cc1 (some centres not stated),.,
Cc1ccccc1CN1CCN(S(=O)(=O)c2cccc3nsnc23)CC1,11.7,HuH7 TTR inh=.;TTR act confirm=.
SMILES,TTR transcr act,others
COC(=O)CCCc1nc2ccccc2s1,.,
COc1ccc(-n2cc(-c3ccc(OC(F)F)cc3)[n+]3c2CCCCC3)cc1,.,
CCC(CC)c1nnc(NC(=O)CSCc2c(C)noc2C)s1,.,
CCCCCNC(=O)C(c1ccnc2ccccc12)n1c(=O)c(-c2cc3ccccc3[nH]2)nc2ccccc21 (configuration not stated),.,
COc1ccc2cc(-c3cn(C(=O)N(c4ccccc4)c4ccccc4)nn3)ccc2c1,.,
c1coc(CSc2ncnc3c2oc2ccccc23)c1,.,
CCn1c(N2CCN(S(=O)(=O)c3ccc(OC)cc3)CC2)nc2ccccc21,14,HuH7 TTR inh=.;TTR act confirm=.
CCOc1ccccc1NC(=O)Cc1coc2cc(C)ccc12,14,HuH7 TTR inh=.;TTR act confirm=.
COc1cccc(CC(=O)OCC(=O)NC(Cc2ccccc2)C(C)=O)c1 (configuration not stated),.,
CCOCCCNC(=O)Cn1cnc2c(cnn2-c2ccc(F)cc2)c1=O,.,
C[C@@H]1[C@H](c2ccccc2)OC(O)([C@H](Cc2ccccc2)NC(=O)OC(C)(C)C)CN1C (some centres not stated),.,
CN(C)/C=C(\c1cnc(Cl)s1)S(=O)(=O)c1ccccc1,.,
CCN(CC)C(=O)C1=C(C)N(Cc2ccc(C(C)(C)C)cc2)C(=O)C(CC(=O)NCc2cccs2)C1 (configuration not stated),.,
CCCCNC(=S)N1CCC(Cc2ccccc2)CC1,.,
Nc1ccccc1SCC(=O)Nc1cccc2ccccc12,.,
COc1ccc(S(=O)(=O)NC(C(=O)OCC(=O)Nc2ccc(N3CCOCC3)cc2)C(C)C)cc1 (configuration not stated),.,
Cc1cc2nc(-c3ccc(F)cc3)c(Cc3ccccc3)n2c(C)c1Br,.,
CC(=O)c1csc(-c2ccccc2)n1,.,
Cc1ccc(C(C)NC(=O)C2CCCC2)cc1C (configuration not stated),.,
CC1(c2nnnn2Cc2ccccc2)CCC(=O)N1CCc1ccccc1F (configuration not stated),11.2,HuH7 TTR inh=.;TTR act confirm=.
COC(=O)[C@]12C[C@H](CC(=O)NCC34CC5CC(CC(C5)C3)C4)C(=O)N(CCc3ccc(OC)c(OC)c3)C1=C[C@H](COCc1ccccc1)O[C@@H]2C,.,
CC1=C(C(=O)N2CCCC(N3CCN(c4cccc(C(F)(F)F)c4)CC3)C2)OCCO1 (configuration not stated),11,HuH7 TTR inh=.;TTR act confirm=.
